PubChem BioAssay (NCATS)
Several values for one entry are separate records, joined by “and”; a condition that tells them apart may be missing. Identical values can stand only once. Records with an inconclusive call do not appear. Activity calls are given as the source filed them. The call rests on the fitted dose curve; in most records, active means well fitted cell-killing curve with a large enough effect; inconclusive means small, poorly fitted or top-dose-only effect, or effect the other way; inactive means no such curve, though single readings can be large or run the other way.

Assay: Viability qHTS for spleen associated tyrosine kinase inhibitor (SYKi) drug resistant MV4-11 cells (AID 1963824); further: nearly all actives have a fitted effect of over 35% in size
Settings: SYKi-resistant MV4-11 viability, CellTiter-Glo, 72 h; series mostly up to 45 µM; viability, % of control: at the top concentration
Summary of the method: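 SYK-inhibitor-resistant MV4-11 AML cells were seeded at 500 per well onto compound and cultured 72 hours (37 °C, 5% CO2). CellTiter-Glo was then added, and after 10 min at room temperature, luminescence gave viability.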
Potency means the concentration at half of the fitted maximal effect.

Compound	viability, % of control	Potency
CCc1cccc2c(CCO)c[nH]c12	80.6% (inactive)	–
CCCCCCCCCCCCCCCCN	84.9% (inactive)	–
C[C@H](N)[C@H](O)c1cccc(O)c1	85.4% (inactive)	–
O=c1[nH]c(=O)n([C@H]2C[C@H](O)[C@@H](CO)O2)cc1C(F)(F)F	–	2.11 µM (active) and 2.35 µM (active)
CCCCOC(=O)CCCCCCCCC(=O)OCCCC	90.2% (inactive)	–
Nc1ccc(C(=O)O)cc1	84.3% (inactive)	–
CCNC(=O)/C=C/c1cccc(Br)c1	91.3% (inactive)	–
CCn1c(=O)c(-c2ccc(-c3cncs3)cc2Cl)cc2cnc(Nc3ccc(N4CCN(C)CC4)cc3)nc21	–	461 nM (active)
NC(=O)NS(=O)(=O)c1ccc(N)cc1	67.5% (inactive)	–
O=C1CC[C@@H](C(=O)O)N1	102% (inactive)	–
Cc1c(C)c2c(c(C)c1OC(=O)c1cccnc1)CC[C@@](C)(CCC[C@H](C)CCC[C@H](C)CCCC(C)C)O2	102% (inactive)	–
CNC(=O)CN(CCN(CCN(CC(=O)[O-])CC(=O)NC)CC(=O)[O-])CC(=O)[O-].O.[Gd+3]	102% (inactive)	–
NC(=O)NC1NC(=O)NC1=O (stereo not given)	74.5% (inactive)	–
O=C(/C=C/c1ccc(O)c(O)c1)O[C@@H]1C[C@@](OC(=O)/C=C/c2ccc(O)c(O)c2)(C(=O)O)C[C@@H](O)[C@@H]1O	91.2% (inactive)	–
OCc1ccccc1O	69.1% (inactive)	–
CC(C)(C)NCC(O)COc1cccc2c1CCC(=O)N2 (stereo not given)	78.5% (inactive)	–
Cc1nc(-c2ccc(Cl)cc2)oc1COC(C)(C)C(=O)O	68.6% (inactive)	–
NC(=O)C1(N2CCCCC2)CCN(CCCC(=O)c2ccc(F)cc2)CC1	95.9% (inactive)	–
CCN(CC)CCNC(=O)c1ccc(N)cc1	–	inactive
CC(C)(C)c1ccc(C(O)CCCN2CCC(C(O)(c3ccccc3)c3ccccc3)CC2)cc1 (stereo not given)	–	11900 nM (active)

Compound	viability, % of control	Potency
CC(=O)Nc1nnc(S(N)(=O)=O)s1	86.3% (inactive)	–
CC(C)CCCC(C)NCCC(C)C (stereo not given)	110% (inactive)	–
Cn1c(=O)c2c(ncn2C)n(C)c1=O	–	inactive
CC1(C)O[C@@H]2[C@@H](CO[C@@]3(COS(N)(=O)=O)OC(C)(C)O[C@@H]23)O1	89.3% (inactive)	–
Cc1[nH]c(C)c(Cl)c(=O)c1Cl	108% [at 17.3 µM] (inactive)	–
Cc1nc(-c2cn3c(n2)-c2ccc(-c4cnn(C(C)(C)C(N)=O)c4)cc2OCC3)n(C(C)C)n1	–	2590 nM (active)
CC(C)=CCNc1ncnc2c1ncn2[C@@H]1O[C@H](CO)[C@@H](O)[C@H]1O	–	580 nM (active)
Nc1c2c(nc3ccccc13)CCCC2O (stereo not given)	–	841 nM (active)
O=c1[nH]c(=O)n([C@H]2CCCO2)cc1F	–	10.6 µM (active) and 9.2 µM (active)
O=C1CC(c2ccc(Cl)cc2)CC(=O)N1	70.5% (inactive)	–
NC(=O)COCCN1CCN(C(c2ccccc2)c2ccc(Cl)cc2)CC1 (stereo not given)	84.2% (inactive)	–
OC[C@H]1O[C@@H](n2cnc3c2NC=NC[C@H]3O)C[C@@H]1O	–	inactive
CC(=O)N[C@@H](CCC(=O)O)C(=O)O	74.9% (inactive)	–
O=C(O)C1CCC1	76.2% (inactive)	–
COc1cc(S(N)(=O)=O)cc(C(=O)O)c1OC	91.8% (inactive)	–
C=Cc1c(C)c2cc3[nH]c(cc4nc(cc5nc(cc1[nH]2)C(C)=C5CCC(=O)O)C(CCC(=O)O)=C4C)c(C)c3C=C	115% (inactive)	–
C=CC(=O)Nc1cccc(Nc2nc(Nc3ccc(N4CCN(C(C)=O)CC4)cc3OC)ncc2C(F)(F)F)c1	–	1.84 µM (active) and 1.86 µM (active)
CC(=O)Nc1ccn(C2COC(COC(=O)c3ccccc3)O2)c(=O)n1 (stereo not given)	–	1640 nM (active)
CC1=NS(=O)(=O)c2cc(Cl)ccc2N1	88.1% (inactive)	–
CN(C)[C@@H]1C(=O)C(C(N)=O)=C(O)[C@@]2(O)C(=O)C3=C(O)c4c(O)cccc4C[C@H]3C[C@@H]12	76.5% (inactive)	–
